Among the data in publication PMC7862700, “An all-to-all approach to the identification of sequence-specific readers for epigenetic DNA modifications on cytosine” are binding signal values, retold here.

Holding throughout (assay): DAPPL (digital affinity profiling via proximity ligation, sequencing); 10 mM Tris-HCl pH 7.5, 50 mM NaCl, 1 mM DTT, 4% glycerol, room temperature, 30 min; GST-TFs on glutathione beads, 16-mer random dsDNA library, 0.1% formaldehyde crosslink after washing; high values mean tight binding
The target of one experiment is T1, FEV (Homo sapiens, UniProt Q99581 1-238).
T1 sequence: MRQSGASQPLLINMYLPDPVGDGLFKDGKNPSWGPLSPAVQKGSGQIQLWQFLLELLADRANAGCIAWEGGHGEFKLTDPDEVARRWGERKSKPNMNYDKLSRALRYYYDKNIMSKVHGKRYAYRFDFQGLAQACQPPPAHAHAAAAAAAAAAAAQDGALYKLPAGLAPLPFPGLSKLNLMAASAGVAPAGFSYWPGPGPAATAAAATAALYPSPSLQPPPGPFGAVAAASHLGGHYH
The following applies: protein: recombinant; tags: N-terminal GST; dsDNA, one strand shown. The method, boiled down:
(§1)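 Binding signal is defined as a hexamer's read frequency for one factor over its frequency for the tag-only sample. To obtain reads, GST-fused human transcription factors were expressed in yeast, captured on glutathione beads, barcoded with DNA and pooled with that sample. Pools met 200 nmole of a 16-mer random double-stranded DNA library in Tris/NaCl/DTT/glycerol buffer for 30 min at room temperature before washing, 0.1% formaldehyde crosslinking, proximity ligation (BsaI/T4 ligase, 1 h, 37 °C), PCR and Illumina NextSeq500 sequencing.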

A further experiment has as its target ETV5 (Homo sapiens, UniProt P41161 1-510). The following applies: protein: recombinant; tags: N-terminal GST; dsDNA, one strand shown. The method, boiled down: as §1
For the next experiment, the target named is HSF1 (Homo sapiens, UniProt Q00613 1-529). The following applies: protein: recombinant; tags: N-terminal GST; chain copies: 3; dsDNA, one strand shown. The method, boiled down:
as §1

In another experiment the target is T2, SPIC (Homo sapiens, UniProt Q8N5J4 1-248).
T2 sequence: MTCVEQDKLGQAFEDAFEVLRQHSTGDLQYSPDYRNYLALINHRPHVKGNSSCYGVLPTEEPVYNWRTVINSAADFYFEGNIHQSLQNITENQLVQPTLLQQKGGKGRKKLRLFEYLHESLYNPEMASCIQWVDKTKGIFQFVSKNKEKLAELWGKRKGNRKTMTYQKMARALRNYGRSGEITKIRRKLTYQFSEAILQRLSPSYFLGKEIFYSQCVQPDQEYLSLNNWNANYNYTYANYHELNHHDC
The settings on record: protein: recombinant; tags: N-terminal GST; dsDNA, one strand shown. In a few lines:
as §1

The target in a further experiment is ELF4 (Homo sapiens, UniProt Q99607 1-663). The settings on record: protein: recombinant; tags: N-terminal GST; dsDNA, one strand shown. In a few lines:
as §1

The next experiment has as its target T3, ELK4 (Homo sapiens, UniProt P28324-2 1-405).
T3 sequence: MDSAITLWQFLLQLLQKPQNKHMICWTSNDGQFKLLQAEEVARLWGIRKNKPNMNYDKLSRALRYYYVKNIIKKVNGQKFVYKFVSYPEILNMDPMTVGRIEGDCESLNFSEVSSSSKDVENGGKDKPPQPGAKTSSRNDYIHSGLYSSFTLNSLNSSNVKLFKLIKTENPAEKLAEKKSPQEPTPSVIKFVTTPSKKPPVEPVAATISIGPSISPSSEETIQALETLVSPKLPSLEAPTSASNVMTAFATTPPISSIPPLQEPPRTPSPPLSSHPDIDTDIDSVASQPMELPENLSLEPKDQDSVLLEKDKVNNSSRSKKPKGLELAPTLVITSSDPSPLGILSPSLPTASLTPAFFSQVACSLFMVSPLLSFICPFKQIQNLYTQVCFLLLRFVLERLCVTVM
The following applies: protein: recombinant; tags: N-terminal GST; dsDNA, one strand shown. In a few lines:
as §1

Another experiment has as its target T4, ETV2 (Homo sapiens, UniProt O00321 1-342).
T4 sequence: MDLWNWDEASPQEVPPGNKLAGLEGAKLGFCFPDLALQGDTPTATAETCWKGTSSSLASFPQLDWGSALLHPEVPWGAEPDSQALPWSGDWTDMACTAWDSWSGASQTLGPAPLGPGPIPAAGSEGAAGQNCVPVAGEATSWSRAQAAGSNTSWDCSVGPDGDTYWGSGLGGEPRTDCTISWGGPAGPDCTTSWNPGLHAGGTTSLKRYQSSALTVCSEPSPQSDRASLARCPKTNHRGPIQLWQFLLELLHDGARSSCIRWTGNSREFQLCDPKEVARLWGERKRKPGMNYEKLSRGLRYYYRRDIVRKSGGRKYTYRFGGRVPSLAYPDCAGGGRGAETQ
The following applies: protein: recombinant; tags: N-terminal GST; dsDNA, one strand shown. The method, boiled down:
as §1

The next experiment concerns the target T5, ELF3 (Homo sapiens, UniProt P78545 1-371).
T5 sequence: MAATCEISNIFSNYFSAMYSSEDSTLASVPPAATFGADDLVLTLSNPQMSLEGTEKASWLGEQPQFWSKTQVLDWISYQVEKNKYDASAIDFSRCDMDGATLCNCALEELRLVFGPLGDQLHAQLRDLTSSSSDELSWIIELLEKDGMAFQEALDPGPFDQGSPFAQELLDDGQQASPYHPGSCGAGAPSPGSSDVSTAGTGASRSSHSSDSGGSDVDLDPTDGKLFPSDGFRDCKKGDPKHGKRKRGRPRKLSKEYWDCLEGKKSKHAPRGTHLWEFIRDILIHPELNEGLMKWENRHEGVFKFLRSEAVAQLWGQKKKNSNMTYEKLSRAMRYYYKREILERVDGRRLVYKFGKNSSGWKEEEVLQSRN
The settings on record: protein: recombinant; tags: N-terminal GST; dsDNA, one strand shown. The method, boiled down: as §1

Another experiment has as its target CRX (Homo sapiens, UniProt O43186 1-299). The settings on record: protein: recombinant; tags: N-terminal GST; dsDNA, one strand shown. In a few lines: as §1
In another experiment the target is ETV1 (Homo sapiens, UniProt P50549 1-477). The settings on record: protein: recombinant; tags: N-terminal GST; dsDNA, one strand shown. The method, boiled down:
as §1

The next experiment has as its target T6, ERF (Homo sapiens, UniProt P50548 1-548).
T6 sequence: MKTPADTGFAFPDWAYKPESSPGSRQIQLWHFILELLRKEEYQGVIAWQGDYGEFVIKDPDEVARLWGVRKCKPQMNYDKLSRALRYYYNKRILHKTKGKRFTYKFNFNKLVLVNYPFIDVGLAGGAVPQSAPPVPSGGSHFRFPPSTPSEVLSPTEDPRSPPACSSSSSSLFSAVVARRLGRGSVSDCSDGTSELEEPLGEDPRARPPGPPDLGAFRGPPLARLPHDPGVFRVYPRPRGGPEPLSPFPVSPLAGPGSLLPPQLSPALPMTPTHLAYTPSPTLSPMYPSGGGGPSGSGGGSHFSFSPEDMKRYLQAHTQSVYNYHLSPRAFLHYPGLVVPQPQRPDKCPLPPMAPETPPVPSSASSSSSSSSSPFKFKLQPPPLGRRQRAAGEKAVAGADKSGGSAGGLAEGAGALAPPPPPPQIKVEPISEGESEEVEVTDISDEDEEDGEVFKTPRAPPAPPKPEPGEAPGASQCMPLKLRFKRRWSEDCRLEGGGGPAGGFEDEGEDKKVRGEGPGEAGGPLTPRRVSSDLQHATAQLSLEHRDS
The settings on record: protein: recombinant; tags: N-terminal GST; dsDNA, one strand shown. In a few lines:
as §1

A further experiment deals with T7, ETV3L (Homo sapiens, UniProt Q6ZN32 1-361).
T7 sequence: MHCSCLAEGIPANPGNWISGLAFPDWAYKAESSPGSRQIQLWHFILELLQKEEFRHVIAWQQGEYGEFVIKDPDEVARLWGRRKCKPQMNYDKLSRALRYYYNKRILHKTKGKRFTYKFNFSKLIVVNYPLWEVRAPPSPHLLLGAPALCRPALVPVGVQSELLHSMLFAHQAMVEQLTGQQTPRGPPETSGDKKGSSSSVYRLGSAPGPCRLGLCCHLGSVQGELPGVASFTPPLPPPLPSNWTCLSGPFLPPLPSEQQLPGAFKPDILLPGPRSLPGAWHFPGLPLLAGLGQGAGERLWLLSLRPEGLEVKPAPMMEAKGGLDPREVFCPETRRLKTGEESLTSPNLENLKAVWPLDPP
The following applies: protein: recombinant; tags: N-terminal GST; dsDNA, one strand shown. In a few lines:
as §1

In a further experiment the target is T8, ETS2 (Homo sapiens, UniProt P15036 1-469).
T8 sequence: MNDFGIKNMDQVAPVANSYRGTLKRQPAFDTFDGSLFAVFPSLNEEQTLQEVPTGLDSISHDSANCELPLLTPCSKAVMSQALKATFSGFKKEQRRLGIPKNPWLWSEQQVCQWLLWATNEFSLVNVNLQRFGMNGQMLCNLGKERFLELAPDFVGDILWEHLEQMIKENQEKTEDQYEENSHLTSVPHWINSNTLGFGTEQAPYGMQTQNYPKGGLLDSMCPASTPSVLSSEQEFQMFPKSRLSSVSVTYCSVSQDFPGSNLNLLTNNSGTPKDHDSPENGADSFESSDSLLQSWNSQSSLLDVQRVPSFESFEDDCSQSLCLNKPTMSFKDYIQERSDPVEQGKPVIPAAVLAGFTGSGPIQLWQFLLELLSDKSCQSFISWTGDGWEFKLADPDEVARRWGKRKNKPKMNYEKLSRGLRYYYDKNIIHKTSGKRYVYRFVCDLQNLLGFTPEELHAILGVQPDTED
The following applies: protein: recombinant; tags: N-terminal GST; dsDNA, one strand shown. In a few lines: as §1

The target in the next experiment is T9, SPDEF (Homo sapiens, UniProt O95238 1-335).
T9 sequence: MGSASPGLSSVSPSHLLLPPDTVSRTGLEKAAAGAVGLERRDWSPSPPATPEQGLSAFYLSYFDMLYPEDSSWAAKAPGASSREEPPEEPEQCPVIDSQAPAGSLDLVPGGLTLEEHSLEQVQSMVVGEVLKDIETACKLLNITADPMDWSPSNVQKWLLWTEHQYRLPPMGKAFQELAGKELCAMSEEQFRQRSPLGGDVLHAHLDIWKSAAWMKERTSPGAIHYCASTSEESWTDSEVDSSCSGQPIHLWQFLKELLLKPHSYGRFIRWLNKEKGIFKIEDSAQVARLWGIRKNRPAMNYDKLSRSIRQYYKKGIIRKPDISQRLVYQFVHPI
The settings on record: protein: recombinant; tags: N-terminal GST; dsDNA, one strand shown. In a few lines:
as §1

Another experiment has as its target T10, ETV7 (Homo sapiens, UniProt Q9Y603 1-341).
T10 sequence: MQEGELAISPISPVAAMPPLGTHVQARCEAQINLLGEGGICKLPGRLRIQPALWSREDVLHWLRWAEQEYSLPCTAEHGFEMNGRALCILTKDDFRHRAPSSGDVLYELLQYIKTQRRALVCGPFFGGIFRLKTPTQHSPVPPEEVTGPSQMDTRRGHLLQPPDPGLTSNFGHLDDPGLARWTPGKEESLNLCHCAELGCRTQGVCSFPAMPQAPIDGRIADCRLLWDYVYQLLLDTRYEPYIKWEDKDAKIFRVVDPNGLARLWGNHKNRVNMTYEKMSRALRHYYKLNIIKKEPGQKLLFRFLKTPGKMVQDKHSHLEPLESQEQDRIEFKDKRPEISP
The following applies: protein: recombinant; tags: N-terminal GST; dsDNA, one strand shown. In a few lines: as §1

In a further experiment the target is T11, ELF5 (Homo sapiens, UniProt Q9UKW6-2 1-255).
T11 sequence: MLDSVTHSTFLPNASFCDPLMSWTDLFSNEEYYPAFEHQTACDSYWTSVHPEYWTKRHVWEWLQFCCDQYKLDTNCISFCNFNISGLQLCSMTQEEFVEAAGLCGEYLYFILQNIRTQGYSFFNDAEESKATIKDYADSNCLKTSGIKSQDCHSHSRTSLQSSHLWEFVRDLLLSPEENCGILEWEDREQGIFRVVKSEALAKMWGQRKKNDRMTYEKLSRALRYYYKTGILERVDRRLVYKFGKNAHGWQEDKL
The settings on record: protein: recombinant; tags: N-terminal GST; dsDNA, one strand shown. The method, boiled down: as §1

In another experiment the target is T12, ETV3 (Homo sapiens, UniProt P41162-2 1-143).
T12 sequence: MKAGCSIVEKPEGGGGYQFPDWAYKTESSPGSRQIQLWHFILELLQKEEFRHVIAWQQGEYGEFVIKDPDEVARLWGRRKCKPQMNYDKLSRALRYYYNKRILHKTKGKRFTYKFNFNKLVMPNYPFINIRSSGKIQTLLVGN
The following applies: protein: recombinant; tags: N-terminal GST; dsDNA, one strand shown. In a few lines:
as §1

Another experiment addresses ETV6 (Homo sapiens, UniProt P41212 1-452). The following applies: protein: recombinant; tags: N-terminal GST; dsDNA, one strand shown. In a few lines:
as §1

ETV6, sequence (P41212 whole entry): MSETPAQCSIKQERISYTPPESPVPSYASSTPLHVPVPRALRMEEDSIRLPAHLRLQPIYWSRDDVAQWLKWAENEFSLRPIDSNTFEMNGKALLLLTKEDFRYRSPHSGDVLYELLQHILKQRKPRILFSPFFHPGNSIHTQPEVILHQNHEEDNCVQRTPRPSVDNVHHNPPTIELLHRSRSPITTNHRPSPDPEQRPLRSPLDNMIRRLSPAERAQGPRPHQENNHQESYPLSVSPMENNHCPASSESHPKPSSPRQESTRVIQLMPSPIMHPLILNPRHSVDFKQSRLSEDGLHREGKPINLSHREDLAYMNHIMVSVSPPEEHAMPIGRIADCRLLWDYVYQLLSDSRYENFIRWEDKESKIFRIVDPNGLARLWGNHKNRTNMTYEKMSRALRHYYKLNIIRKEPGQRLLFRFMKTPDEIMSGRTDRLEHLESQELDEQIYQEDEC
ELF4, sequence (Q99607 whole entry): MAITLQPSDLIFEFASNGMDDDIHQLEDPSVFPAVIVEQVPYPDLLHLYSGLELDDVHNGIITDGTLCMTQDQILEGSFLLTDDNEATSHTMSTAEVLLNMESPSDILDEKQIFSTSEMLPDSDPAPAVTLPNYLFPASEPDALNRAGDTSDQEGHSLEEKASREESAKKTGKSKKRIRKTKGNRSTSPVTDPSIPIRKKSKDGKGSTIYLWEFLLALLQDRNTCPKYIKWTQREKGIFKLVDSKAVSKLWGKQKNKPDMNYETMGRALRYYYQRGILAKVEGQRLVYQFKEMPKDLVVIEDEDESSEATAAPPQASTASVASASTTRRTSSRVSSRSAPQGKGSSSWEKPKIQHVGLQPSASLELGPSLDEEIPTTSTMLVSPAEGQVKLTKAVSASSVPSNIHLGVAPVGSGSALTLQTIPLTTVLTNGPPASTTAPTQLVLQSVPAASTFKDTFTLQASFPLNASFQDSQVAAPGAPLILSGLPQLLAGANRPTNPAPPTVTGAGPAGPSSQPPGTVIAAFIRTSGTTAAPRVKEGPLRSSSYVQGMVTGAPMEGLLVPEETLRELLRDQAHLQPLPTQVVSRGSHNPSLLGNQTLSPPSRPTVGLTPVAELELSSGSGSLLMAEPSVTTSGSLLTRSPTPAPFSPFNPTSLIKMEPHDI
ETV5, sequence (P41161 whole entry): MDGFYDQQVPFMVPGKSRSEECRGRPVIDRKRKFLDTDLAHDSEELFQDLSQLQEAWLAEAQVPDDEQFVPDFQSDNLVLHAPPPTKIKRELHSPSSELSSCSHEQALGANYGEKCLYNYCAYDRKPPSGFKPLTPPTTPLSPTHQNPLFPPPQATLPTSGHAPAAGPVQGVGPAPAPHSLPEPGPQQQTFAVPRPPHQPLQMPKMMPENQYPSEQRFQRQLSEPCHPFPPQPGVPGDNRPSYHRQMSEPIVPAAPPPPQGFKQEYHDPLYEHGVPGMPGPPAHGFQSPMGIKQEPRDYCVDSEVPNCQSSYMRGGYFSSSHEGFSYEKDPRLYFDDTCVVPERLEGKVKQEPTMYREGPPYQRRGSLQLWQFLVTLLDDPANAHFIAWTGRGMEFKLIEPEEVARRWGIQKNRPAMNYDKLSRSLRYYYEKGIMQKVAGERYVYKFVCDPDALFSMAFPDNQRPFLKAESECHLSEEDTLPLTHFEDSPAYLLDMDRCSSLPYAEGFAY
HSF1, sequence (Q00613 whole entry): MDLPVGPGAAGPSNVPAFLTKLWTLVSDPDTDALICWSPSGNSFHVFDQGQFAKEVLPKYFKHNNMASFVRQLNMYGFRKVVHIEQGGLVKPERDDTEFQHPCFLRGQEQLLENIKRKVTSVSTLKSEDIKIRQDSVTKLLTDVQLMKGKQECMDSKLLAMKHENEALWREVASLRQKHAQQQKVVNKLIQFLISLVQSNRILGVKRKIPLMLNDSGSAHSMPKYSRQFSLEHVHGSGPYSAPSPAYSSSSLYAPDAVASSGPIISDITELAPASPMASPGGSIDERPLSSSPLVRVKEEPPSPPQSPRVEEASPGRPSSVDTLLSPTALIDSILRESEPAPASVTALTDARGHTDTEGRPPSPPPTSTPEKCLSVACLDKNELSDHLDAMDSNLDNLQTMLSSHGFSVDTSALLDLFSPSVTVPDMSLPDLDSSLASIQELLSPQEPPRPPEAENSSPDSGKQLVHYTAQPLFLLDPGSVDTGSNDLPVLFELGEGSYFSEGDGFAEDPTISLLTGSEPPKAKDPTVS
CRX, sequence (O43186 whole entry): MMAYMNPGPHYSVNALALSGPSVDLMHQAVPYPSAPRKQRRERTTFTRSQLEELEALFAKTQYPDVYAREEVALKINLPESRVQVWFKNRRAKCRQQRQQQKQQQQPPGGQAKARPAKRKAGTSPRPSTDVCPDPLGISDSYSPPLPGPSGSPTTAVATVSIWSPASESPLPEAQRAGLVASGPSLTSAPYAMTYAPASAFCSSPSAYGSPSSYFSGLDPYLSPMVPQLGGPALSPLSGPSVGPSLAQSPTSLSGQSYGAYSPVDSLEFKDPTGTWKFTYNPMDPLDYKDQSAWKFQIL
ETV1, sequence (P50549 whole entry): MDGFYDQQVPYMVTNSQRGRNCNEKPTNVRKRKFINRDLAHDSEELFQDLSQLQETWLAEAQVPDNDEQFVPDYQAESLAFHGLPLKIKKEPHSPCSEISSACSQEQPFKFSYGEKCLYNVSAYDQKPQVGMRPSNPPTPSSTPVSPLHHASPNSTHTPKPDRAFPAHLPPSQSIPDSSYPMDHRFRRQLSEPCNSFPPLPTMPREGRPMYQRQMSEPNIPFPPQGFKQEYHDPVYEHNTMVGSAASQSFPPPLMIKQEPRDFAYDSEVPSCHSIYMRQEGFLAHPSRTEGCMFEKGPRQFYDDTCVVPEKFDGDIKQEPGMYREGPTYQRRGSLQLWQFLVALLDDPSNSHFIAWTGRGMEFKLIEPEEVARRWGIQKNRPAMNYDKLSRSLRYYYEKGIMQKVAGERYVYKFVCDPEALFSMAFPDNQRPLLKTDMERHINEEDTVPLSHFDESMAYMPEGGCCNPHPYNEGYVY

Consider ATTCGC, for which the binding signal was 1.24 fold enrichment (6-mer frequency, TF over GST control) in the experiment with FEV; 1.13 fold enrichment (6-mer frequency, TF over GST control) in the experiment with ETV5; 1.47 fold enrichment (6-mer frequency, TF over GST control) with HSF1; 1.39 fold enrichment (6-mer frequency, TF over GST control) with SPIC; 1.11 fold enrichment (6-mer frequency, TF over GST control) in the experiment with ELF4; 1.1 fold enrichment (6-mer frequency, TF over GST control) with ELK4. The binding signal is 1.29 fold enrichment (6-mer frequency, TF over GST control) with ETV2; 1.27 fold enrichment (6-mer frequency, TF over GST control) with ELF3; 1.26 fold enrichment (6-mer frequency, TF over GST control) in the experiment with CRX; 1.11 fold enrichment (6-mer frequency, TF over GST control) in the experiment with ETV1; 1.24 fold enrichment (6-mer frequency, TF over GST control) in the experiment with ERF; 1.23 fold enrichment (6-mer frequency, TF over GST control) with ETV3L. Besides, the binding signal in the experiment with ETS2 is 1.15 fold enrichment (6-mer frequency, TF over GST control); with SPDEF, 1.26 fold enrichment (6-mer frequency, TF over GST control); with ETV7 it was 1.12 fold enrichment (6-mer frequency, TF over GST control); with ELF5, 1.18 fold enrichment (6-mer frequency, TF over GST control); in the experiment with ETV3 it was 1.23 fold enrichment (6-mer frequency, TF over GST control); with ETV6, 1.25 fold enrichment (6-mer frequency, TF over GST control).
